Bioassay records from PubChem BioAssay.
Only a selection was taken, and hits are over-represented in it overall.
ST2 inh: inhibitors of human ST2 (IL1RL1) binding to IL-33, primary screen, biochemical, AlphaLISA. Interleukin-1 receptor-like 1 (Homo sapiens), Q01638. AlphaLISA ST2-Fc/biotin-IL-33 interaction, 1 h. inhibition, % for hits at 17 µM. 78,000 compounds, 2.3% hits. AID 1259354, 2018; in the data active = inhibition above about 30%
Target sequence (Q01638 whole entry, looked up): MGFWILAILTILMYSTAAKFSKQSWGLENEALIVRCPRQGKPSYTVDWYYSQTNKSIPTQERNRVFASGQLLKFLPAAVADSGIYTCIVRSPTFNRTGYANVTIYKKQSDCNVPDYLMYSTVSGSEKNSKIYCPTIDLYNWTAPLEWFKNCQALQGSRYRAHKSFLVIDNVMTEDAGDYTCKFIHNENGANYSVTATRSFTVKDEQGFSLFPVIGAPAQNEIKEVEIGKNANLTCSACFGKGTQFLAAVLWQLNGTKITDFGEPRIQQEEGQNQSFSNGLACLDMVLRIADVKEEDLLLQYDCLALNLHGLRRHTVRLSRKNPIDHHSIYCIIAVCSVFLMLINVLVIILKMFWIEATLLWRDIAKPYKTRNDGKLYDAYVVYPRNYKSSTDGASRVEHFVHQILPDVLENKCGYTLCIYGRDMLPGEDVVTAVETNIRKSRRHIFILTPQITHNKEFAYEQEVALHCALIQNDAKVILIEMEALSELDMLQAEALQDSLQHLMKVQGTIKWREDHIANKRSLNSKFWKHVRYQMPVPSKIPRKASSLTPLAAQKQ
Numbers without * were called inactive; i = inactive.

SMILES | ST2 inh
COc1ccccc1N1CCN(C[C@H]2CN3CC[C@H]2C[C@@H]3CNC(=S)NCc2ccco2)CC1 | i
NS(=O)(=O)c1ccc(NC(=O)c2cccn(Cc3ccc(Br)cc3)c2=O)cc1 | i
COCC(=O)NC[C@H]1C[C@@H]2CCN1C[C@@H]2CN1CCC(Cc2ccccc2)CC1 | i
O=c1c2ccccc2nc(/C=C/c2ccccc2)n1-c1ccccc1F | i
COc1ccccc1CN1CCN(c2ccccc2)CC1 | i
COc1ccc(N2CCN(Cc3ccc(Cl)cc3)CC2)cc1 | 44.0%*
COc1ccc2c(CCN)c[nH]c2c1 | i
N#Cc1cccc(-c2ccc3n(c2=O)C[C@H]2C[C@@H]3CN(C(=O)c3cccs3)C2)c1 | i
COc1ccc(Br)cc1CN1CCN(c2ccccc2C)CC1 | i
Cc1ccnc(CC(C)N(C)Cc2ccc(C#CC(C)(C)O)s2)c1 (stereo not given) | i
CS(=O)(=O)NC[C@H]1C[C@@H]2CCN1C[C@@H]2CN1CCN(c2ccccc2)CC1 | i
COc1ccc(-n2c(/C=C/c3ccccc3)nc3ccccc3c2=O)cc1OC | i
COc1ncc(C(=O)N2CCN3CCN(C)C(=O)C3C2)cn1 (stereo not given) | i
COc1cccc(N2CCN(Cc3ccccc3OC)CC2)c1 | i
S=C(NC[C@H]1C[C@@H]2CCN1C[C@@H]2CN1CCN(c2ccccn2)CC1)Nc1ccccc1 | i
COc1cc(C)c(CN2CCN(c3ccccc3)CC2)cc1C | 31.0%*
COc1ccc(CN2CCN(c3cccc(C)c3C)CC2)cc1 | i
CN1CCN(C(=O)COc2ccc3c(c2)C(=O)CC2(CCCCC2)O3)CC1 | i
COc1ccc(-c2cc([C@H]3CN4CC[C@H]3C[C@@H]4CNC(=S)Nc3cccc(C#N)c3)n(C)n2)cc1 | i
Oc1cccc(CN2CCN(c3ccc(F)cc3)CC2)c1 | i
Brc1ccc(CN2CCN(c3ccccc3)CC2)cc1 | 32.0%*
CCOC(=O)c1c(C)n(C(C)C)c2ccc(OC)cc12 | i
C=CCN(C)C[C@H]1CN2CC[C@H]1C[C@@H]2CNS(=O)(=O)c1cccs1 | i
O=[N+]([O-])c1ccc(NCc2ccccc2)c2ncccc12 | 51.0%*
CN1CCc2nc3ccccc3c(C(=O)O)c2C1 | i
SMILES | ST2 inh
Cc1ccccc1N1CCN(Cc2ccc(F)cc2)CC1 | i
CN(C)Cc1cn(C[C@H]2C[C@@H]3CCN2C[C@@H]3C(=O)N2CCCC2)nn1 | i
CCN(CC)C(=O)c1ccc(N2C(=O)C3CC=C(Cl)CC3C2=O)cc1 (stereo not given) | i
Cn1nc(-c2cccs2)cc1[C@H]1CN2CC[C@H]1C[C@@H]2CNC(=S)Nc1cccc(C#N)c1 | i
CCN1CCN(Cc2ccc(OC)c(C)c2C)CC1 | i
CCOc1ccc(CN2CCN(c3ccccc3OC)CC2)cc1 | i
CCCN1CCN(C(=O)Cc2c(C(=O)O)[nH]c3ccccc23)CC1 | i
CN1C(=O)C2(CCN(Cc3ccc(-c4ccn[nH]4)o3)CC2)c2ccccc21 | i
Cn1nc(C2CCCCC2)cc1[C@H]1CN2CC[C@H]1C[C@@H]2CNS(=O)(=O)c1cccs1 | i
CCOc1ccc(CN2CCN(c3ccc(OC)cc3)CC2)cc1 | 34.0%*
Cc1cccc(NC(c2ccc(N(C)C)cc2)c2ccc3ccc(C)nc3c2O)n1 (stereo not given) | 44.0%*
O=[N+]([O-])c1ccc(N2CCCCC2)c2ncccc12 | 62.0%*
Cc1ccccc1N1CCN(Cc2ccc(Br)cc2)CC1 | i
CCCS(=O)(=O)N1C[C@@H]2C[C@H](C1)c1c(-c3ccc4ccccc4c3)ccc(=O)n1C2 | i
Fc1ccc(N2CCN(Cc3cccc(Br)c3)CC2)cc1 | i
CC1CN(c2ccccc2[N+](=O)[O-])CC(C)N1 (stereo not given) | i
O=C(CN1CC=C(c2cnn(-c3ccccn3)c2)CC1)NCC1CCCO1 (stereo not given) | i
CCN(CC)C(=O)c1ccc2c(c1)C1C=CCC1C(C(=O)O)N2 (stereo not given) | 60.0%*
COc1ccc(CN2CCN(C)CC2)c(OC)c1C | i
COc1cc(CN2CCN(Cc3ccccc3)CC2)cc(OC)c1 | i
COc1cc(NC(=S)NC[C@H]2C[C@@H]3CCN2C[C@@H]3c2cc(-c3ccc(OC)c(OC)c3)nn2C)cc(OC)c1 | i
COc1ccc(-c2cc([C@H]3CN4CC[C@H]3C[C@@H]4CNC(=S)Nc3ccccc3)n(C)n2)cc1 | i
COc1cc(CN2CCN(c3ccc(F)cc3)CC2)ccc1O | i
COc1ccc(-c2cc([C@H]3CN4CC[C@H]3C[C@@H]4CNC(=S)NCC(C)C)n(C)n2)cc1OC | i
CN(C)c1ccc(N2CCNCC2)c([N+](=O)[O-])c1 | i
CCN1CCN(C(=O)Cc2cn(C)c3ccccc23)CC1 | i
COc1ccc(/C=C/c2nc3ccccc3c(=O)n2-c2ccccc2OC)cc1 | 32.0%*
